# Of roughly 8,800 targets only a part is listed; those with a hit were picked by preference. About 0.5% of all pairs of compound and target were hits. Unmarked numbers belong to inactive results.
# Experiments:
# Assay in all cases: log2 fold change, soluble protein after heating vs DMSO (PISA); higher = thermal stabilisation; K562 lysate, 10 uM; active = over 0.2 and 3.5 SD of the protein, either way, in both replicates (recomputed)
# erlotinib = compound: C#Cc1cccc(Nc2ncnc3cc(OCCOC)c(OCCOC)cc23)c1 [erlotinib]
# In short: (§1)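 A 30 min treatment with 10 μM compound was applied to crude K562 extract at 1 mg/mL protein in PBS pH 7.4 with 1 mM MgCl2. Heating for 3 min spanned 48°C-58°C, after which aliquots were pooled, adjusted to 0.5% NP-40 at 4°C and spun at 21,000xg for 90 min. TMTpro 16plex LC-MS/MS of the supernatant, with channel sums equalised, gave values recorded as log-two fold change in thermal stability against solvent controls, from duplicates.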
# [1] = compound: C/C(=N\NC(=O)C1=CC(=CC=C1)S(=O)(=O)N2CCOCC2)/C3=C(C=CC(=C3)Cl)O
# In short: as §1
# [2] = compound: C1=CC(=CC=C1C2=NC3=C(N2)C=C(C=C3)C(=O)N)OC4=CC=C(C=C4)Cl
# In short: as §1
# [3] = compound: C1=CC2=C(C=CC(=C2)/C=C\3/C(=O)NC(=NCC4=CC=CS4)S3)N=C1
# In short: as §1
# [4] = compound: C1=CC2=NC=CN=C2C=C1/C=C/3\C(=O)NC(=O)S3
# In short: as §1
# [5] = compound: C1=CC=C(C=C1)C2=NC(=C(N2)C3=CC=NC=C3)C4=CC(=C(C=C4)Cl)O
# In short: as §1
# [6] = compound: C1=CC=C2C(=C1)C3=NNC4=CC=CC(=C43)C2=O
# In short: as §1
# [7] = compound: C1CCN(C1)C(=O)NC2=CC=CC(=C2)NC3=NC=C(C(=N3)NCCC4=CN=CN4)Br
# In short: as §1
# [8] = compound: C1CN(CCC1(CC2=CC=C(C=C2)Cl)N)C3=NC=NC4=C3C=CN4
# In short: as §1
# IRAK-1-4 Inhibitor I = compound: C1COCCN1CCN2C3=CC=CC=C3N=C2NC(=O)C4=CC(=CC=C4)[N+](=O)[O-] [IRAK-1-4 Inhibitor I]
# In short: as §1
# ibrutinib = compound: C=CC(=O)N1CCC[C@@H](n2nc(-c3ccc(Oc4ccccc4)cc3)c3c(N)ncnc32)C1 [ibrutinib]
# In short: as §1
# [9] = compound: CC(=O)c1cnc2ccc(-c3cc(Cl)c(O)c(Cl)c3)nc2c1N[C@H]1CC[C@H](CN(C)C)CC1
# In short: as §1
# ralimetinib = compound: CC(C)(C)Cn1c(N)nc2ccc(-c3[nH]c(C(C)(C)C)nc3-c3ccc(F)cc3)nc21 [ralimetinib]
# In short: as §1
# [10] = compound: CC(C)(O)CC(=O)NCCn1ccc2ncnc(Nc3ccc(Oc4cccc(C(F)(F)F)c4)c(Cl)c3)c21
# In short: as §1
# [11] = compound: CC(C)C1=C2N=C(C=C(N2N=C1)NCC3=CC=CC=C3)NCCCCCCN
# In short: as §1
# [12] = compound: CC1=C(C(CC(=O)N1)C2=CC=C(C=C2)C(F)(F)F)C(=O)NC3=C(C=C4C(=C3)C=NN4)F
# In short: as §1
# [13] = compound: CC1=C(C2=C(C=C1)C(=O)C3=CC=CC=C3N2CCCN)C
# In short: as §1
# [14] = compound: CC1=C(C=C(C=C1)NC(=O)C2=CC(=CC=C2)C(C)(C)C#N)NC3=CC4=C(C=C3)N=CN(C4=O)C
# In short: as §1
# [15] = compound: CC1=C(C=C(C=C1)NC(=O)C2=CC(=CC=C2)N(C)C)NC(=O)C3=CC=C(C=C3)O
# In short: as §1
# [16] = compound: CC1=CC=C(C=C1)SC2=C3C=C(SC3=CN=C2)C(=O)N
# In short: as §1
# Chain of UniProt Q8IU81 (Q8IU81 whole entry, looked up): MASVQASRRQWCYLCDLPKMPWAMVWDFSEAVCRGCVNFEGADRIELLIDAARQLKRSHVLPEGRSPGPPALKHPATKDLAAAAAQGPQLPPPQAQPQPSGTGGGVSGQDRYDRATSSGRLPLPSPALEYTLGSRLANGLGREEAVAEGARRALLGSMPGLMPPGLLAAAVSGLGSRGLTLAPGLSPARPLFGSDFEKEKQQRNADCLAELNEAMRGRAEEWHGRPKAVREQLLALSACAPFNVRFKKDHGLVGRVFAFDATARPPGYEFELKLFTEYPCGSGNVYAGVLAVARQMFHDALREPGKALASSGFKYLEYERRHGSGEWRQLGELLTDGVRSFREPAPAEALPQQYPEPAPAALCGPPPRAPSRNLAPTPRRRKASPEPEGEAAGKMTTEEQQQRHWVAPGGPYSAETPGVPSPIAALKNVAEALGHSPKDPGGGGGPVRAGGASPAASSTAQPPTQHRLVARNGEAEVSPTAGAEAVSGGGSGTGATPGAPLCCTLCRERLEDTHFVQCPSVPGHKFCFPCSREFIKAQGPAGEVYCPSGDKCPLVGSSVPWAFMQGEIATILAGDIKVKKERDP
# Chain of UniProt Q13478 (Q13478 whole entry, looked up): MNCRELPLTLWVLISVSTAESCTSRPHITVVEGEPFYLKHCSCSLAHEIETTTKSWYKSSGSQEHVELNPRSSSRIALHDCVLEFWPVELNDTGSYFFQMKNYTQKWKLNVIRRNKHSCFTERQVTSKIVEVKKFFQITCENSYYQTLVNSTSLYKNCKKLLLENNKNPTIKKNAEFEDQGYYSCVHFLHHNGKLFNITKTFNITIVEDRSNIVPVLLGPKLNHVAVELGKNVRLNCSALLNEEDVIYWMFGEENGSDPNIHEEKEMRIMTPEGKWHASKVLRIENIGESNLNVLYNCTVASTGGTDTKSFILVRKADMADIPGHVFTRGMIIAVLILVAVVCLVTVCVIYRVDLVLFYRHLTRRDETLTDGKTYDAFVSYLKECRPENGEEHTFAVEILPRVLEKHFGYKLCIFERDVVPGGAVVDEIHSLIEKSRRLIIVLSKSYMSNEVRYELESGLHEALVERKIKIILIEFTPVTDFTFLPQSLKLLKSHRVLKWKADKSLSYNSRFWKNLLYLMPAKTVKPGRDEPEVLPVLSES
# Chain of UniProt P49841 (P49841 whole entry, looked up): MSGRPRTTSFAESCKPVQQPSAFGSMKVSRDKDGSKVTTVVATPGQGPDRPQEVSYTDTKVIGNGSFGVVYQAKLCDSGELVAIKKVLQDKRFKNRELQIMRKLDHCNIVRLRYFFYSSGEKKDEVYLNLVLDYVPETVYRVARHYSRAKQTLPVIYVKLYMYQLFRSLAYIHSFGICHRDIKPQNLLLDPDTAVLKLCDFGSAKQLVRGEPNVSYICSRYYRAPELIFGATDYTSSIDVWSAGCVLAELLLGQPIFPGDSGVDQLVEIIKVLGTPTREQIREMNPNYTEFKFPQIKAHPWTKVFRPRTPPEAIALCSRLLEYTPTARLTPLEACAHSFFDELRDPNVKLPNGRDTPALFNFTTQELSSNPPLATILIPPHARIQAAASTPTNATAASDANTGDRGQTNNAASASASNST
# Chain of UniProt Q99729 (Q99729 whole entry, looked up): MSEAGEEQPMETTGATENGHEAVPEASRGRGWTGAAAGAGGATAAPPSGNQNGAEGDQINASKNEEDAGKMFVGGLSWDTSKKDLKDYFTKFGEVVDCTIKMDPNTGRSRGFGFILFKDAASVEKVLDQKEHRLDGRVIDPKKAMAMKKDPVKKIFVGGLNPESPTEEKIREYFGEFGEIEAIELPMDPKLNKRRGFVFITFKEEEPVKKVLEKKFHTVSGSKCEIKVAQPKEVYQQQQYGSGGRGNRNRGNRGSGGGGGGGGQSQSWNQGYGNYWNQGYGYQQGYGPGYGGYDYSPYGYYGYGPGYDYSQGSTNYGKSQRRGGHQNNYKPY
# Chain of UniProt Q13322 (Q13322 whole entry, looked up): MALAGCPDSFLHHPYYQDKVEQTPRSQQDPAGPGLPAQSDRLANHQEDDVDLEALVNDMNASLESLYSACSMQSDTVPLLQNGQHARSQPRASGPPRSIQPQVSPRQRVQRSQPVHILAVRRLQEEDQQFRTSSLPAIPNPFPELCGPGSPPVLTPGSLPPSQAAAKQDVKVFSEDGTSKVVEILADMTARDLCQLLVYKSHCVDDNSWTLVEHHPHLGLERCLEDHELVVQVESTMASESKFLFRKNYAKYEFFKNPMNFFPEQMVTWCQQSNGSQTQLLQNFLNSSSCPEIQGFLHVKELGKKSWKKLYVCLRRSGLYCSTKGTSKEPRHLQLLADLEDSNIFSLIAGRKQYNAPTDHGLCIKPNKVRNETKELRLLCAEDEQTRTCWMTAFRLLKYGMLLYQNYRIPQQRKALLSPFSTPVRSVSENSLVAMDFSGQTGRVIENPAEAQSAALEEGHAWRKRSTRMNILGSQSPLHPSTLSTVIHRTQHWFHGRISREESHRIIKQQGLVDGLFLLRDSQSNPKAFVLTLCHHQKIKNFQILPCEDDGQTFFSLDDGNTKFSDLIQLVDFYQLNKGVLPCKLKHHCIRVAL
# Chain of UniProt Q7Z4H7 (Q7Z4H7 whole entry, looked up): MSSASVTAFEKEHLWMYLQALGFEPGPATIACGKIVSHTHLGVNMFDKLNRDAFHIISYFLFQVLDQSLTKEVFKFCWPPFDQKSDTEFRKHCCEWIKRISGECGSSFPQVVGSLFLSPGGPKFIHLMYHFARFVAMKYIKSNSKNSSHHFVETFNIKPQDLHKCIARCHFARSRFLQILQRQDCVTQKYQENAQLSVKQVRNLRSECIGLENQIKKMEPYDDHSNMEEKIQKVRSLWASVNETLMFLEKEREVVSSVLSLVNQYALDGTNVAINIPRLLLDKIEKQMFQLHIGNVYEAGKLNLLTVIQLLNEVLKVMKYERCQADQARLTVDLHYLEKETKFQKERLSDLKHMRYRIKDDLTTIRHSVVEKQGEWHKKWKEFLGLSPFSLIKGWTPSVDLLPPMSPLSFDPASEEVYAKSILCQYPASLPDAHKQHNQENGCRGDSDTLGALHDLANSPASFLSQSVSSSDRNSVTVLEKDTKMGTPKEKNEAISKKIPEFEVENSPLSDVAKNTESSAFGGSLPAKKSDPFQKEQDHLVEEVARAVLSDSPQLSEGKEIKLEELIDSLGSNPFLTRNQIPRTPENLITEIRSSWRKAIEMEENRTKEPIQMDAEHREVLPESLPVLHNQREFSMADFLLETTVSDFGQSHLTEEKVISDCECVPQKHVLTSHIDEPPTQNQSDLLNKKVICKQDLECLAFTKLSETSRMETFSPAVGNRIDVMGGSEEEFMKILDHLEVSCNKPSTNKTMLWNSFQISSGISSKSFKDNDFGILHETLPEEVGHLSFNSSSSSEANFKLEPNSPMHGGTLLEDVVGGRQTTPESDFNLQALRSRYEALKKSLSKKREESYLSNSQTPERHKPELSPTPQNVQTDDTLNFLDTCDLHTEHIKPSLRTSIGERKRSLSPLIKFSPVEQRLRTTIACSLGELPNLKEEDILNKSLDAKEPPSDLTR
# Chain of UniProt Q9P2X3 (Q9P2X3 whole entry, looked up): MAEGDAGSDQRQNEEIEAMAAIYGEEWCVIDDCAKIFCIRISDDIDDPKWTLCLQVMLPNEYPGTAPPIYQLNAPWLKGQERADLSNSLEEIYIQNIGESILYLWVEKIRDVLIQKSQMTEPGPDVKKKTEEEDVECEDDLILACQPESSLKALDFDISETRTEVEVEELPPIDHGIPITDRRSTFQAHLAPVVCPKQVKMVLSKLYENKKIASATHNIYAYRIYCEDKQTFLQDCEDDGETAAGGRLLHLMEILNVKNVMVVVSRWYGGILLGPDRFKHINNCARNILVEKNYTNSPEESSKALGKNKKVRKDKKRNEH
# Chain of UniProt Q8WVV9 (Q8WVV9 whole entry, looked up): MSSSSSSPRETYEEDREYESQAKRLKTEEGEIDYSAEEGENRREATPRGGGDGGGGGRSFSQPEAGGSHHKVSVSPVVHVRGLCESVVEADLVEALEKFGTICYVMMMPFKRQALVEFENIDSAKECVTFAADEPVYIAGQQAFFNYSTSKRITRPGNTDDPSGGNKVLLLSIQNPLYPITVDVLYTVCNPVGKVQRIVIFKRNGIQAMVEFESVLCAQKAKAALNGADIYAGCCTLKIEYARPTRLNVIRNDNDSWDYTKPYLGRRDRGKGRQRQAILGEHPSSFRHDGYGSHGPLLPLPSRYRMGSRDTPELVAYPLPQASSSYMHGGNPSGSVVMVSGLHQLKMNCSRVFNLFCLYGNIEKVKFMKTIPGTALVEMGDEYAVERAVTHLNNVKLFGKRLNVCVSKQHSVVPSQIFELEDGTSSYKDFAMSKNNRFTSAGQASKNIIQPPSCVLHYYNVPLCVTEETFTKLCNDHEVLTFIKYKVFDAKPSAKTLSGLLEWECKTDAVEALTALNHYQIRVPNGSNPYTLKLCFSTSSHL
# Chain of UniProt Q9H0C8 (Q9H0C8 whole entry, looked up): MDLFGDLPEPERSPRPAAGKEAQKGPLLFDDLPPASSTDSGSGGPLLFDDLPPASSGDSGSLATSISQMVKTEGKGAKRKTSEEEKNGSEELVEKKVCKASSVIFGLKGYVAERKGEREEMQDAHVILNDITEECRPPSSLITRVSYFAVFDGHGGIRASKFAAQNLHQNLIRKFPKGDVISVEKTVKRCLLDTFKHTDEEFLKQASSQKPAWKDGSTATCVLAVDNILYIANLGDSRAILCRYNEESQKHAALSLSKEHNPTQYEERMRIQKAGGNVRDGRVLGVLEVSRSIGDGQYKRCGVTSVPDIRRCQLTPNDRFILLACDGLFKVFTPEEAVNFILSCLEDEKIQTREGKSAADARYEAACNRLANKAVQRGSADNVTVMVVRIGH
# Chain of UniProt Q9H4A6 (Q9H4A6 whole entry, looked up): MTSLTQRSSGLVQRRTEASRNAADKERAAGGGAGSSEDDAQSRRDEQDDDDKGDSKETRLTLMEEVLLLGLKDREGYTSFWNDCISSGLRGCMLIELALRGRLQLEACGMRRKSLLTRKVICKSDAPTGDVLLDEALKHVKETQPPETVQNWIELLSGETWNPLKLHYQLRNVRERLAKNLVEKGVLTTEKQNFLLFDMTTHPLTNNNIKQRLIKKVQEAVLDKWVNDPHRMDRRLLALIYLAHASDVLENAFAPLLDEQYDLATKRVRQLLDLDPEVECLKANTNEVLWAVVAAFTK
Target,log2 fold change (erlotinib),log2 fold change [1],log2 fold change [2],log2 fold change [3],log2 fold change [4],log2 fold change [5],log2 fold change [6],log2 fold change [7],log2 fold change [8],log2 fold change (IRAK-1-4 Inhibitor I),log2 fold change (ibrutinib),log2 fold change [9],log2 fold change (ralimetinib),log2 fold change [10],log2 fold change [11],log2 fold change [12],log2 fold change [13],log2 fold change [14],log2 fold change [15],log2 fold change [16]
ILKAP (UniProt Q9H0C8),-0.042,-0.01,-0.007,0.027,-0.021,-0.005,0.015,-0.022,-0.043,0.004,-0.018,0,-0.007,0.031,-0.032,0.007,0.037,-0.016,0,-0.002
HNRNPUL1 (UniProt Q9BUJ2),-0.039,0.011,0.002,-0.016,-0.023,-0.045,0.03,0.01,-0.02,-0.032,0.028,-0.13,0.017,-0.014,-0.019,0,-0.012,-0.275 (active),0,0.007
GSK3B isoform 2 (UniProt P49841),0.043,-0.323,0.036,0.145,0.085,0.459,0.132,0.202,-0.011,-0.002,-0.064,0.344,-0.012,-0.008,-0.016,-0.04,-0.006,-0.018,-0.029,0.189
H4C1 (UniProt P62805),0.065,0.499,-0.023,-0.042,-0.024,0.252,-0.008,0.067,-0.052,-0.067,0.055,-0.008,-0.078,-0.037,-0.046,0.075,-0.082,0.011,-0.022,0.008
HNRNPAB isoform 3 (UniProt Q99729),-0.032,-0.214,0.017,-0.007,0.002,-0.001,-0.012,0.003,0,0.009,-0.029,-0.159,-0.037,0.006,-0.007,0.055,-0.003,-0.01,-0.013,0
HNRNPLL (UniProt Q8WVV9),0.007,0,0.011,0.009,-0.017,-0.019,-0.035,0.006,-0.009,-0.026,-0.024,0.016,0.005,0.005,-0.004,-0.019,-0.012,0.026,0.024,0.021
HIST2H2AA3 (UniProt Q6FI13),-0.012,-0.956,0.002,-0.054,-0.05,0.126,0.012,0.083,0.019,-0.055,-0.011,-0.014,-0.112,0.065,0,-0.012,0.028,-0.046,0.032,0.045
IL18R1 (UniProt Q13478),-0.029,-0.493,-0.136,0.147,0.041,0.152,0.079,-0.155,0.058,-0.043,-0.177,0.117,-0.261,-0.463,0.053,-0.066,-0.031,0.061,0.15,0.097
HAUS6 (UniProt Q7Z4H7),0.031,0.102,-0.038,-0.035,-0.008,0.019,0.024,-0.015,0.039,0.017,0.025,-0.054,0.027,-0.003,-0.015,0.029,0.01,-0.008,0.073,0.078
IRF2BP1 (UniProt Q8IU81),-0.024,-0.114,0.022,-0.016,0.021,-0.039,-0.021,-0.057,0.006,-0.018,0.003,0.027,0.008,0.02,0.006,-0.016,-0.027,0.02,-0.001,-0.038
HNRNPH2 (UniProt P55795),-0.035,0.112,0.028,-0.047,0.02,0.038,-0.015,0.01,-0.013,0,0.017,0,-0.03,-0.023,-0.01,0.056,0.024,0.081,0.053,0.029
HMGA1 (UniProt P17096),-0.037,-0.053,-0.001,-0.026,-0.053,-0.007,0.026,0.036,0.013,-0.022,0.004,-0.022,-0.024,-0.043,0.002,-0.03,0.075,-0.008,-0.023,-0.017
IMPACT (UniProt Q9P2X3),-0.03,0.13,0.014,0.083,0.043,0.056,0.001,0.06,-0.082,-0.076,-0.19,-0.075,0.061,0.001,-0.065,0.289,0.034,0.146,0.14,-0.052
KDM6A (UniProt O15550),-0.022,-0.039,0.061,0,0.006,0.023,-0.064,0.004,0.045,0.017,-0.007,0.012,0.003,-0.028,0.025,-0.007,-0.065,0.009,-0.004,0.022
GRB10 (UniProt Q13322),0.027,-0.004,-0.06,0.013,-0.03,0.016,0.019,0.073,0.054,-0.039,0.015,-0.039,-0.006,-0.032,0.014,0.04,-0.015,-0.032,-0.006,0.066
GOLPH3 (UniProt Q9H4A6),0.022,-0.041,-0.075,0.017,0.012,0.004,0.019,-0.008,-0.02,0.035,0.024,0,0.034,-0.019,0.043,-0.023,0.001,-0.02,-0.023,0.004
